# Measurements as given in PMC7862700, “An all-to-all approach to the identification of sequence-specific readers for epigenetic DNA modifications on cytosine”.
# Experiments:
# Experiment in all cases: DAPPL (digital affinity profiling via proximity ligation, sequencing); 10 mM Tris-HCl pH 7.5, 50 mM NaCl, 1 mM DTT, 4% glycerol, room temperature, 30 min; GST-TFs on glutathione beads, 16-mer random dsDNA library, 0.1% formaldehyde crosslink after washing; high values mean tight binding
# FEV = target: T1, FEV (Homo sapiens, UniProt Q99581 1-238); conditions: protein: recombinant; tags: N-terminal GST; dsDNA, one strand shown
# T1 sequence: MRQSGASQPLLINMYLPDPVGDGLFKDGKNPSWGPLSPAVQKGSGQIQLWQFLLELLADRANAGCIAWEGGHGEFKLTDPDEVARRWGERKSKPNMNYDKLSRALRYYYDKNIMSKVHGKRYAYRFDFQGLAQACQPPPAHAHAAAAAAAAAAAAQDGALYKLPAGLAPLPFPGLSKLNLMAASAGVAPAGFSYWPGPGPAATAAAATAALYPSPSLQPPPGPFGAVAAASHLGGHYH
# In short: (§1)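 Binding signal is each hexamer's read frequency for a factor divided by its frequency in the tag-only sample. The factors were GST-fused human transcription factors from yeast, captured on glutathione beads, DNA-barcoded and pooled with that sample. Pools were incubated with 200 nmole of a random double-stranded 16-mer DNA library in Tris/NaCl/DTT/glycerol buffer at room temperature for 30 min, then washed, crosslinked with 0.1% formaldehyde, proximity-ligated with BsaI/T4 ligase (1 h, 37 °C), PCR-amplified and sequenced on an Illumina NextSeq500.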
# ETV5 = ETV5 (Homo sapiens, UniProt P41161 1-510); conditions: protein: recombinant; tags: N-terminal GST; dsDNA, one strand shown
# ETV5, sequence (P41161 whole entry): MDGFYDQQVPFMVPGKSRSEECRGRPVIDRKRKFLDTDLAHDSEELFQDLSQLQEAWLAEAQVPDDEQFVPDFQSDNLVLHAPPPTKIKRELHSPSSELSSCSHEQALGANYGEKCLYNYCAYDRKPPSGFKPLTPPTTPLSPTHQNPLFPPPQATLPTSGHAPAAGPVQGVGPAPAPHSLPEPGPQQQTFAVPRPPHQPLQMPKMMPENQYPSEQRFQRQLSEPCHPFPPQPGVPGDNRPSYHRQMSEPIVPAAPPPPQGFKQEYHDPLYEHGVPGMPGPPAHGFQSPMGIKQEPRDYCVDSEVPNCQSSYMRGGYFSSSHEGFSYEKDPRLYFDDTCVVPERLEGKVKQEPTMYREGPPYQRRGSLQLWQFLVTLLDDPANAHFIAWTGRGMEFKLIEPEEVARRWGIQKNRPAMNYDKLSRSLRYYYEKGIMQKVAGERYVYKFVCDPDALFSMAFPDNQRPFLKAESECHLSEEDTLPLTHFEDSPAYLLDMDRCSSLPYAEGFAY
# In short: as §1
# HSF1 = HSF1 (Homo sapiens, UniProt Q00613 1-529); conditions: protein: recombinant; tags: N-terminal GST; chain copies: 3; dsDNA, one strand shown
# HSF1, sequence (Q00613 whole entry): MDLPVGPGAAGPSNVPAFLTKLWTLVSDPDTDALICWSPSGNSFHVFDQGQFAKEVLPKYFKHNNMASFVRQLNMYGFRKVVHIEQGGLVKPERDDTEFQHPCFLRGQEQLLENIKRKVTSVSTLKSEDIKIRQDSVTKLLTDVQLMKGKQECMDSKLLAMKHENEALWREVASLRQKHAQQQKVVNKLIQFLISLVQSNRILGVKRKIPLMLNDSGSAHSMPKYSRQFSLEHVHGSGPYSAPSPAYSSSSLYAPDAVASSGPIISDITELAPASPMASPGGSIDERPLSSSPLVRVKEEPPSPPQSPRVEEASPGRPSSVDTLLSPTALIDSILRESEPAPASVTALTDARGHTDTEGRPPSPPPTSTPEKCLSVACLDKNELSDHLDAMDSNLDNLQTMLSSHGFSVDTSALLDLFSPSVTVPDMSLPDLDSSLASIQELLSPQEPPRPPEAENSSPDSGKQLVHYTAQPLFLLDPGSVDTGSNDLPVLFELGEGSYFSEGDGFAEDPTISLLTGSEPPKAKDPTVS
# In short: as §1
# SPIC = target: T2, SPIC (Homo sapiens, UniProt Q8N5J4 1-248); conditions: protein: recombinant; tags: N-terminal GST; dsDNA, one strand shown
# T2 sequence: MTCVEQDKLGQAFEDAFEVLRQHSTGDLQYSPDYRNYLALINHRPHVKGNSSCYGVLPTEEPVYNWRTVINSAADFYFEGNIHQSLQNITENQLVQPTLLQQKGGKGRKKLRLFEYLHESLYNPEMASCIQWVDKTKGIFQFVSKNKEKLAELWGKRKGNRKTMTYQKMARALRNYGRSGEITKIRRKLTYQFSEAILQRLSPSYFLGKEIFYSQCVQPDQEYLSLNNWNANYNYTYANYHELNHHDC
# In short: as §1
# ELF4 = ELF4 (Homo sapiens, UniProt Q99607 1-663); conditions: protein: recombinant; tags: N-terminal GST; dsDNA, one strand shown
# ELF4, sequence (Q99607 whole entry): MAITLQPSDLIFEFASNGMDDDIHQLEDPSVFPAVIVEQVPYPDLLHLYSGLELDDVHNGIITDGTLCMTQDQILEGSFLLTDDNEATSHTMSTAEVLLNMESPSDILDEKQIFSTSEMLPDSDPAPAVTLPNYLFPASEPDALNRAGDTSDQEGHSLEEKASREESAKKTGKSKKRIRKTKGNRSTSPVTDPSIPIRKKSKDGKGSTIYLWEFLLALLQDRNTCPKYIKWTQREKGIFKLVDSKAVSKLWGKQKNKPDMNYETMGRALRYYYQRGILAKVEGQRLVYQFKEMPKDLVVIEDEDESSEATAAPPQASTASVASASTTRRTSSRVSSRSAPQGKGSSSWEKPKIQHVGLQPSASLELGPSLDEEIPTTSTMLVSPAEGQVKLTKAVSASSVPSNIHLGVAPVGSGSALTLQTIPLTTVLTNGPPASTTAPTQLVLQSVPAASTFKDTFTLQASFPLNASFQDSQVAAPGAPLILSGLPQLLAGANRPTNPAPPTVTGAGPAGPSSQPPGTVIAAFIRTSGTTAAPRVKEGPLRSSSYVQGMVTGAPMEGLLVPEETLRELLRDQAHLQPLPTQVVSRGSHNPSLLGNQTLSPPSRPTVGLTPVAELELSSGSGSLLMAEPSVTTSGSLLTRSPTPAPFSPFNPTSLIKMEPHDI
# In short: as §1
# ELK4 = target: T3, ELK4 (Homo sapiens, UniProt P28324-2 1-405); conditions: protein: recombinant; tags: N-terminal GST; dsDNA, one strand shown
# T3 sequence: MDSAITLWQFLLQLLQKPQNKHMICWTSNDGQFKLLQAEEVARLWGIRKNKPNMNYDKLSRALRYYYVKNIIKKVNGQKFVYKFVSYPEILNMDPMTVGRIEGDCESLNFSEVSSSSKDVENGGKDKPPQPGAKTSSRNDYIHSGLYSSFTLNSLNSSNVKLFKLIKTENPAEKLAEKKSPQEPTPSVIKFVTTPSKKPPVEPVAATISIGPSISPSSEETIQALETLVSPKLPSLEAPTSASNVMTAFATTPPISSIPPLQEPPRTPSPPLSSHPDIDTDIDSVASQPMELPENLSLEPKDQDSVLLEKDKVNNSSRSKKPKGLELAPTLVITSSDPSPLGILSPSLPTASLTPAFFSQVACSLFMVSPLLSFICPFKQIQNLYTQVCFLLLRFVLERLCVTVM
# In short: as §1
# ETV2 = target: T4, ETV2 (Homo sapiens, UniProt O00321 1-342); conditions: protein: recombinant; tags: N-terminal GST; dsDNA, one strand shown
# T4 sequence: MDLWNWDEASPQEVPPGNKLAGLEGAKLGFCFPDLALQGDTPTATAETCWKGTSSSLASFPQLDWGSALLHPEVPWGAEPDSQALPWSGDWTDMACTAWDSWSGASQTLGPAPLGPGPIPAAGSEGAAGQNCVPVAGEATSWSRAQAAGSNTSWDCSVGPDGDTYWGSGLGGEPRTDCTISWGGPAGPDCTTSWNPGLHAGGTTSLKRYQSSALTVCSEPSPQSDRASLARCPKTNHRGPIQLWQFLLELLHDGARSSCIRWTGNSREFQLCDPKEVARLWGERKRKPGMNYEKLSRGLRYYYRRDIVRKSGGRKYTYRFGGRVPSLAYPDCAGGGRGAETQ
# In short: as §1
# ELF3 = target: T5, ELF3 (Homo sapiens, UniProt P78545 1-371); conditions: protein: recombinant; tags: N-terminal GST; dsDNA, one strand shown
# T5 sequence: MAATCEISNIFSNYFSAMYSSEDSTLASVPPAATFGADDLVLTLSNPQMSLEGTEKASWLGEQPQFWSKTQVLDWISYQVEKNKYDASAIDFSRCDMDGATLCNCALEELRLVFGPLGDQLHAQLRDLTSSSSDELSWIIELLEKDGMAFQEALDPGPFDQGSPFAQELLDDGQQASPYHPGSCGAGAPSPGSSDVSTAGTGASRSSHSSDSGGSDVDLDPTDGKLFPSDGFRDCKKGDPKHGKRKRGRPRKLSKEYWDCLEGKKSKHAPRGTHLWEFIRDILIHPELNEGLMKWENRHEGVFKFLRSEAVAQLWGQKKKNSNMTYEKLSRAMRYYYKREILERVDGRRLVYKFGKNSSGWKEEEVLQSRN
# In short: as §1
# CRX = CRX (Homo sapiens, UniProt O43186 1-299); conditions: protein: recombinant; tags: N-terminal GST; dsDNA, one strand shown
# CRX, sequence (O43186 whole entry): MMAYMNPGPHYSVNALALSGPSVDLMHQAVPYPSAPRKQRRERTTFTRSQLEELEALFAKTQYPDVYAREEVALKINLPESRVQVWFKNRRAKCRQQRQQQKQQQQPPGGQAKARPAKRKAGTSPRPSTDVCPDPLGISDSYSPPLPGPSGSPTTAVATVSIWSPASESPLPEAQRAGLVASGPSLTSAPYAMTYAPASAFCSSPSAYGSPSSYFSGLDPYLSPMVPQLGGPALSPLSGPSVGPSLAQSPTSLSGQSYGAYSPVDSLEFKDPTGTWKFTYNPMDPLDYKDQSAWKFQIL
# In short: as §1
# ETV1 = ETV1 (Homo sapiens, UniProt P50549 1-477); conditions: protein: recombinant; tags: N-terminal GST; dsDNA, one strand shown
# ETV1, sequence (P50549 whole entry): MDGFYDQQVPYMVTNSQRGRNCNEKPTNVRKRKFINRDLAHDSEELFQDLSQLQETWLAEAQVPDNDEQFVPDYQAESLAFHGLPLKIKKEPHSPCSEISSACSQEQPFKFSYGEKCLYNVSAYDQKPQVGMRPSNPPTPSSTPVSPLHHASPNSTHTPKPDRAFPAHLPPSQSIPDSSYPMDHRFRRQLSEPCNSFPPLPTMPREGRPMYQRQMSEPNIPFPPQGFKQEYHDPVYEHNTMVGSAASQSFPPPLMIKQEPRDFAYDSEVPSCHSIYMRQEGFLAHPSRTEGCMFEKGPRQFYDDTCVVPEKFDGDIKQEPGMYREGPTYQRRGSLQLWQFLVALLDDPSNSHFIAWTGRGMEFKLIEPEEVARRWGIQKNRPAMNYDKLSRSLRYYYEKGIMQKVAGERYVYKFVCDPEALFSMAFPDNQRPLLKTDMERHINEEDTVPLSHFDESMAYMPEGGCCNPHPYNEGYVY
# In short: as §1
# ERF = target: T6, ERF (Homo sapiens, UniProt P50548 1-548); conditions: protein: recombinant; tags: N-terminal GST; dsDNA, one strand shown
# T6 sequence: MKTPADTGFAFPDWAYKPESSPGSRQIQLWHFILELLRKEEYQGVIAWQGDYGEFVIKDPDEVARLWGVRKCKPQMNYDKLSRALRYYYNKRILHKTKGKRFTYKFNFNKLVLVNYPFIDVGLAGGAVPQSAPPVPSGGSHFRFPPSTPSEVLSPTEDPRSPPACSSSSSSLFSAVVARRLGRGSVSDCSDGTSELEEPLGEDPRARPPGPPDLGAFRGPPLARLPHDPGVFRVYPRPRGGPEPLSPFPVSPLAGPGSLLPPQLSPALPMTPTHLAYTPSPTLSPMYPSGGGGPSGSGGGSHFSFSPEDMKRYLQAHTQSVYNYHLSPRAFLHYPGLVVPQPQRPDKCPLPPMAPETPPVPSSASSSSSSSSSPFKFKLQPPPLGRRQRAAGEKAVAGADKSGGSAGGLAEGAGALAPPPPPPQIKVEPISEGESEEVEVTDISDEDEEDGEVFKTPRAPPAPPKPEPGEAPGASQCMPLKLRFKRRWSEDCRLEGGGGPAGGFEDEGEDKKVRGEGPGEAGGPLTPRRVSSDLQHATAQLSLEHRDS
# In short: as §1
# ETV3L = target: T7, ETV3L (Homo sapiens, UniProt Q6ZN32 1-361); conditions: protein: recombinant; tags: N-terminal GST; dsDNA, one strand shown
# T7 sequence: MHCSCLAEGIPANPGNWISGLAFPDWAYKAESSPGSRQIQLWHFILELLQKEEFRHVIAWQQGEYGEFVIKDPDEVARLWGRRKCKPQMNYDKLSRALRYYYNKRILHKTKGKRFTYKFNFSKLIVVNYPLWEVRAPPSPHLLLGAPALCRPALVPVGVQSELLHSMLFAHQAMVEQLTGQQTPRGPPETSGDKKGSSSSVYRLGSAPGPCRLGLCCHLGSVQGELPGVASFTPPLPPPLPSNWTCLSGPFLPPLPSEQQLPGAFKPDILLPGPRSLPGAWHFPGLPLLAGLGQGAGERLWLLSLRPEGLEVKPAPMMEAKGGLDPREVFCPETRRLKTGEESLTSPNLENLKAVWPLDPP
# In short: as §1
# ETS2 = target: T8, ETS2 (Homo sapiens, UniProt P15036 1-469); conditions: protein: recombinant; tags: N-terminal GST; dsDNA, one strand shown
# T8 sequence: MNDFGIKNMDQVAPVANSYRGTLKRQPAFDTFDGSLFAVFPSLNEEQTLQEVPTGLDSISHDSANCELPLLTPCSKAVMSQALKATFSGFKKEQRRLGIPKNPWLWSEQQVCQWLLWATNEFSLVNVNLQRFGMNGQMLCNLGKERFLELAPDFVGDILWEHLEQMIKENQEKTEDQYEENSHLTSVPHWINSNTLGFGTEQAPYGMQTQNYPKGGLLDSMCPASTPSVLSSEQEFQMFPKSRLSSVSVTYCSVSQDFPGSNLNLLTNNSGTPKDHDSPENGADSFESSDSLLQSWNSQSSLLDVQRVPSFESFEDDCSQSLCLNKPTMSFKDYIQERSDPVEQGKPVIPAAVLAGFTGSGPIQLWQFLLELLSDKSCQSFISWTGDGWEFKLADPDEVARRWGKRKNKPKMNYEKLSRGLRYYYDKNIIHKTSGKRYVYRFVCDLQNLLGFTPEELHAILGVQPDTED
# In short: as §1
# SPDEF = target: T9, SPDEF (Homo sapiens, UniProt O95238 1-335); conditions: protein: recombinant; tags: N-terminal GST; dsDNA, one strand shown
# T9 sequence: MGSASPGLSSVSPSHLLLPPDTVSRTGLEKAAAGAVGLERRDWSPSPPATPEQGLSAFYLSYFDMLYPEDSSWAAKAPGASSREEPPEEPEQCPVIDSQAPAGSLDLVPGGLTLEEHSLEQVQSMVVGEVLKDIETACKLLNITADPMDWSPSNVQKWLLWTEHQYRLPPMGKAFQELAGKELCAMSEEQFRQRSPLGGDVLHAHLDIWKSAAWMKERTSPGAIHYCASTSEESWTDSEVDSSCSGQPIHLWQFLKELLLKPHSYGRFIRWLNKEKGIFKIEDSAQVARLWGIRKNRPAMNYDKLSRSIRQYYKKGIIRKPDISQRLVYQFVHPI
# In short: as §1
# ETV7 = target: T10, ETV7 (Homo sapiens, UniProt Q9Y603 1-341); conditions: protein: recombinant; tags: N-terminal GST; dsDNA, one strand shown
# T10 sequence: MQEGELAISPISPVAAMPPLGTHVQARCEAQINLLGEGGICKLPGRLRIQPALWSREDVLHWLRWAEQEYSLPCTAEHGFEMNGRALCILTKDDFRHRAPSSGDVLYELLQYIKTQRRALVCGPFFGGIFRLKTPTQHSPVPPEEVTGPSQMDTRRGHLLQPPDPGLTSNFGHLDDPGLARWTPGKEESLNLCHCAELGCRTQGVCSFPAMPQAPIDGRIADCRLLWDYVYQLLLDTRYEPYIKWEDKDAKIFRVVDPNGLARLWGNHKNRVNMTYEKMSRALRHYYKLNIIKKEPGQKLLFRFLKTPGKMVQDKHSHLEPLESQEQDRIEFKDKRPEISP
# In short: as §1
# ELF5 = target: T11, ELF5 (Homo sapiens, UniProt Q9UKW6-2 1-255); conditions: protein: recombinant; tags: N-terminal GST; dsDNA, one strand shown
# T11 sequence: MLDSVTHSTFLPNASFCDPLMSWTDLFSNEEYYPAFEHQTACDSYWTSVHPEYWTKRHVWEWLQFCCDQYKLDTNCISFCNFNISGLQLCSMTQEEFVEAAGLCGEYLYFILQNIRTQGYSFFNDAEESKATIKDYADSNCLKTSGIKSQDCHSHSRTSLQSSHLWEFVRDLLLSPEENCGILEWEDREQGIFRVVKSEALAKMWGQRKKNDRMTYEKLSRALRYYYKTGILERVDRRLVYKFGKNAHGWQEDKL
# In short: as §1
# ETV3 = target: T12, ETV3 (Homo sapiens, UniProt P41162-2 1-143); conditions: protein: recombinant; tags: N-terminal GST; dsDNA, one strand shown
# T12 sequence: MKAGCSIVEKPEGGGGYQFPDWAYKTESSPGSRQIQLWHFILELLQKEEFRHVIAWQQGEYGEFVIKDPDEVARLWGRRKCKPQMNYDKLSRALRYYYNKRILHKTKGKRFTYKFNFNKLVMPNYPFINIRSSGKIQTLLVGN
# In short: as §1
# ETV6 = ETV6 (Homo sapiens, UniProt P41212 1-452); conditions: protein: recombinant; tags: N-terminal GST; dsDNA, one strand shown
# ETV6, sequence (P41212 whole entry): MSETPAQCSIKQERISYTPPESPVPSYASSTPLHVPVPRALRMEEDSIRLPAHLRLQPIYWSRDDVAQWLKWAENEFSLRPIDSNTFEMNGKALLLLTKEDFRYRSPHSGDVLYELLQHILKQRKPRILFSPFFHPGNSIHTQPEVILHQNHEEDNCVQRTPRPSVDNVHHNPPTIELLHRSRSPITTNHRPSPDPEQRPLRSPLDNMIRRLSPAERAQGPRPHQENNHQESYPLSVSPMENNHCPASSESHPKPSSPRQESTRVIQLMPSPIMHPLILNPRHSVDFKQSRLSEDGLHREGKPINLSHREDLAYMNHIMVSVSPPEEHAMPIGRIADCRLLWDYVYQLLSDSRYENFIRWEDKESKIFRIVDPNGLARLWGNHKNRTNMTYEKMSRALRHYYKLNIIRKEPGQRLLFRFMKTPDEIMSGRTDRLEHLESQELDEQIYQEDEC
# In short: as §1
sequence,measurement,setting,value
TTACCA,binding signal,FEV,"1.09 fold enrichment (6-mer frequency, TF over GST control)"
same,binding signal,ETV5,"1.04 fold enrichment (6-mer frequency, TF over GST control)"
same,binding signal,HSF1,"1.47 fold enrichment (6-mer frequency, TF over GST control)"
same,binding signal,SPIC,"1.09 fold enrichment (6-mer frequency, TF over GST control)"
same,binding signal,ELF4,"1.04 fold enrichment (6-mer frequency, TF over GST control)"
same,binding signal,ELK4,"1.04 fold enrichment (6-mer frequency, TF over GST control)"
same,binding signal,ETV2,"1.13 fold enrichment (6-mer frequency, TF over GST control)"
same,binding signal,ELF3,"1.1 fold enrichment (6-mer frequency, TF over GST control)"
same,binding signal,CRX,"1.74 fold enrichment (6-mer frequency, TF over GST control)"
same,binding signal,ETV1,"1.05 fold enrichment (6-mer frequency, TF over GST control)"
same,binding signal,ERF,"1.07 fold enrichment (6-mer frequency, TF over GST control)"
same,binding signal,ETV3L,"1.07 fold enrichment (6-mer frequency, TF over GST control)"
same,binding signal,ETS2,"1.13 fold enrichment (6-mer frequency, TF over GST control)"
same,binding signal,SPDEF,"1.09 fold enrichment (6-mer frequency, TF over GST control)"
same,binding signal,ETV7,"1.12 fold enrichment (6-mer frequency, TF over GST control)"
same,binding signal,ELF5,"1.04 fold enrichment (6-mer frequency, TF over GST control)"
same,binding signal,ETV3,"1.16 fold enrichment (6-mer frequency, TF over GST control)"
same,binding signal,ETV6,"1.07 fold enrichment (6-mer frequency, TF over GST control)"
